Reference: PubChem BioAssay (Tox21)
Results filed as inconclusive are left out. The source made the active and inactive calls. Calls follow the shape of the dose curve; as a rule, active = well fitted curve in the direction sought with a large enough effect in the repeat runs; inconclusive = weak or mixed curves; inactive = no such curve, though single readings can be large; an effect the other way counts as inactive or inconclusive.

Experiments:
[1] = qHTS RealTime-Glo MT Cell Viability Assay in HEK293 cells - 16 hour (AID 1224872); also: top concentration of the series differs between compounds; nearly all actives have a fitted effect of over 50% in size
Summary of the method: (§1)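 Luminescence generated by NanoLuc from substrate produced by living HEK293 cells served as the viability signal. Each value reflects the reading at its stated time point during continuous 40 h compound exposure at 37 C.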

[2] = qHTS RealTime-Glo MT Cell Viability Assay in HepG2 cells - 8 hour (AID 1224873); also: nearly all actives have a fitted effect of over 55% in size
Summary of the method: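 Real-time viability: cells seeded at 600 per well together with NanoLuc and cell-permeant prosubstrate, compounds added after 5 h incubation. Luminescence tracked at 0, 8, 16, 24, 32 and 40 h of exposure.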

[3] = qHTS RealTime-Glo MT Cell Viability Assay in HEK293 cells - 40 hour (AID 1224874); details: RealTime-Glo luminescence; max response: active compounds read low; also: nearly all actives have a fitted effect of over 50% in size
Summary of the method: (§2)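 Luminescence readout at each listed time point; HEK293, 600 cells/well, RealTime-Glo MT reagent added with cells; compounds pinned (23 nL in DMSO) after 5 h at 37 C; continuous culture at 37 C.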

[4] = A CellTox Green Cytotoxicity Assay to monitor cytotoxicity in HEK293 cells - 24 hour (AID 1224875); also: series mostly up to about 77 µM; nearly all actives have a fitted effect of over 45% in size
Summary of the method: (§3)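 Read-out: fluorescence of a cell-impermeant cyanine dye staining DNA of dead cells, proportional to cytotoxicity. HEK293, 600 cells/well with reagent, compound (23 nL DMSO) added after 5 h; reads at 0, 8, 16, 24, 32, 40 h.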

[5] = A CellTox Green Cytotoxicity Assay to monitor cytotoxicity in HepG2 cells - 16 hour (AID 1224876); also: nearly all actives have a fitted effect of over 45% in size
Summary of the method: (§4)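 HepG2, 600 cells/well premixed w/ CellTox Green; 5 h settle, 37 C/5% CO2; pintool cpd add (DMSO); 37 C, 40 h; fluorescence read at 0, 8, 16, 24, 32, 40 h.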

[6] = A CellTox Green Cytotoxicity Assay to monitor cytotoxicity in HepG2 cells - 24 hour (AID 1224878); also: nearly all actives have a fitted effect of over 45% in size
Summary of the method: as §4

[7] = A CellTox Green Cytotoxicity Assay to monitor cytotoxicity in HepG2 cells - 40 hour (AID 1224879); also: nearly all actives have a fitted effect of over 40% in size
Summary of the method: as §4

[8] = qHTS RealTime-Glo MT Cell Viability Assay in HEK293 cells - 0 hour (AID 1224880); also: top concentration of the series differs between compounds; nearly all actives have a fitted effect of over 45% in size
Summary of the method: as §2

[9] = A CellTox Green Cytotoxicity Assay to monitor cytotoxicity in HEK293 cells - 32 hour (AID 1224881); also: nearly all actives have a fitted effect of over 40% in size
Summary of the method: as §3

[10] = A CellTox Green Cytotoxicity Assay to monitor cytotoxicity in HepG2 cells - 0 hour (AID 1224882); also: nearly all actives have a fitted effect of over 35% in size
Summary of the method: as §4

[11] = qHTS RealTime-Glo MT Cell Viability Assay in HepG2 cells - 16 hour (AID 1224885); also: nearly all actives have a fitted effect of over 50% in size
Summary of the method: (§5)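 Tox21 10K library screened in qHTS format on HepG2 cells carrying RealTime-Glo reagents. Compounds were added after a 5 h preincubation, and the luminescent signal from continuous culture was measured repeatedly during 40 h treatment.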

[12] = qHTS RealTime-Glo MT Cell Viability Assay in HEK293 cells - 24 hour (AID 1224886); also: top concentration of the series differs between compounds; nearly all actives have a fitted effect of over 50% in size
Summary of the method: as §1

[13] = qHTS RealTime-Glo MT Cell Viability Assay in HEK293 cells - 8 hour (AID 1224887)
Summary of the method: as §2

[14] = A CellTox Green Cytotoxicity Assay to monitor cytotoxicity in HEK293 cells - 16 hour (AID 1224888); also: nearly all actives have a fitted effect of over 35% in size
Summary of the method: as §3

[15] = qHTS RealTime-Glo MT Cell Viability Assay in HepG2 cells - 0 hour (AID 1224889); also: nearly all actives have a fitted effect of over 50% in size
Summary of the method: as §5

[16] = A CellTox Green Cytotoxicity Assay to monitor cytotoxicity in HepG2 cells - 8 hour (AID 1224890); also: nearly all actives have a fitted effect of over 45% in size
Summary of the method: as §4

[17] = A CellTox Green Cytotoxicity Assay to monitor cytotoxicity in HEK293 cells - 40 hour (AID 1224871); also: nearly all actives have a fitted effect of over 45% in size
Summary of the method: as §3

[18] = qHTS RealTime-Glo MT Cell Viability Assay in HepG2 cells - 32 hour (AID 1224877); also: nearly all actives have a fitted effect of over 55% in size
Summary of the method: as §5

[19] = A CellTox Green Cytotoxicity Assay to monitor cytotoxicity in HepG2 cells - 32 hour (AID 1224883); also: nearly all actives have a fitted effect of over 50% in size
Summary of the method: as §4

[20] = A CellTox Green Cytotoxicity Assay to monitor cytotoxicity in HEK293 cells - 8 hour (AID 1224884); also: nearly all actives have a fitted effect of over 35% in size
Summary of the method: as §3
% is scaled to controls: 0 for no effect and ±100 for the full control effect.

CC(C)(C)C(=O)/C=C/c1ccc(Cl)cc1
inactive: Potency [1] | outcome [2] | max response [3] -0.497% | Potency [4] | Potency [5] | Potency [6] | Potency [7] | outcome [8] | Potency [9] | Potency [10] | outcome [11] | Potency [12] | Potency [13] | Potency [14] | Potency [15] | Potency [16]

CN(C)N=Nc1ccccc1
inactive: Potency [17] | outcome [2] | max response [3] 15% | Potency [4] | Potency [5] | Potency [18] | Potency [7] | outcome [8] | Potency [9] | Potency [10] | Potency [19] | Potency [20] | outcome [11] | Potency [12] | Potency [13] | Potency [15] | Potency [16]

O=[N+]([O-])c1ccc(Oc2ccc([N+](=O)[O-])cc2)cc1
inactive: Potency [17] | outcome [2] | Potency [4] | Potency [5] | Potency [7] | outcome [8] | Potency [9] | Potency [10] | Potency [19] | Potency [20] | outcome [11] | Potency [14] | Potency [15]

C1=C\CC/C=C\CC/C=C\CC/1
inactive: Potency [17] | outcome [2] | max response [3] 24.2% | Potency [4] | Potency [5] | Potency [6] | Potency [7] | outcome [8] | Potency [9] | Potency [10] | Potency [19] | outcome [11] | Potency [12] | Potency [13] | Potency [15] | Potency [16]

Fc1ccccc1-c1ccccc1
inactive: Potency [1] | outcome [2] | max response [3] -21.5% | Potency [5] | Potency [18] | outcome [8] | Potency [10] | Potency [20] | outcome [11] | Potency [12] | Potency [13] | Potency [14] | Potency [15] | Potency [16]

CCCCCCCCN(C)CCCCCCCC
inactive: Potency [17] | outcome [2] | max response [3] 4.39% | Potency [4] | Potency [5] | Potency [18] | outcome [8] | Potency [9] | Potency [10] | Potency [20] | outcome [11] | Potency [12] | Potency [13] | Potency [14] | Potency [15] | Potency [16]

CCCCC=O
inactive: Potency [17] | outcome [2] | max response [3] 2.57% | Potency [4] | Potency [5] | Potency [18] | Potency [7] | outcome [8] | Potency [9] | Potency [10] | Potency [19] | Potency [20] | outcome [11] | Potency [13] | Potency [14] | Potency [15] | Potency [16]

COc1ccc(N=[N+]([O-])c2ccc(OC)cc2)cc1
inactive: Potency [17] | Potency [4] | Potency [5] | Potency [18] | Potency [6] | Potency [7] | outcome [8] | Potency [9] | Potency [10] | Potency [19] | Potency [20] | outcome [11] | Potency [12] | Potency [14] | Potency [15]

CCC(C)(C)C1CCC(OC)CC1 (stereo not given)
inactive: Potency [17] | outcome [2] | max response [3] 21.9% | Potency [4] | Potency [5] | Potency [7] | outcome [8] | Potency [9] | Potency [10] | Potency [19] | Potency [20] | outcome [11] | Potency [13] | Potency [14] | Potency [15] | Potency [16]

O=C(O)Cc1cc(I)c(Oc2cc(I)c(O)c(I)c2)c(I)c1
inactive: Potency [1] | outcome [2] | max response [3] 1.65% | Potency [5] | Potency [18] | Potency [6] | Potency [7] | outcome [8] | Potency [10] | Potency [19] | Potency [20] | outcome [11] | Potency [12] | Potency [13] | Potency [14] | Potency [15] | Potency [16]

OCCN1C[C@H](O)[C@@H](O)[C@H](O)[C@H]1CO
inactive: Potency [17] | outcome [2] | max response [3] 3.53% | Potency [4] | Potency [5] | Potency [18] | Potency [6] | Potency [7] | outcome [8] | Potency [9] | Potency [10] | Potency [19] | outcome [11] | Potency [12] | Potency [13] | Potency [14] | Potency [15] | Potency [16]
